NPR1 antag – Natriuretic polypeptide receptor (hNpr1) antagonism - Primary qHTS; HEK293 hNpr1 GloSensor cGMP, ANP-stimulated luminescence; Potency, µM (doses to about 46.3 µM), hits mostly inhibitors; hit rate 1.6% among 76,000; AID 1347048, 2019; calls by dose curve; note: nearly all actives have a fitted effect of over 60% in size
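Compound pre-incubated 30 min at room temperature on GloSensor-loaded HEK293 cells stably carrying hNpr1 and the pGS-40F cGMP biosensor. Stimulation uses hNppA at 0.1 nM final; luminescence is taken at baseline and 20 min post-agonist.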
NIH3T3 tox – Cytotoxic Profiling in NIH 3T3 Cell Line of Diverse Libraries Using Quantitative High-Throughput Screening. NIH 3T3 viability, CellTiter-Glo ATP luminescence, 48-72 h. Potency, µM (top dose mostly 96.7 µM), usual class: inhibitors. hit rate 4.3% among 94,000. AID 1345082, 2018; note: nearly all actives have a fitted effect of over 55% in size
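Luminescent ATP readout (CellTiter-Glo, 10 min RT) after 48 or 72 hr compound exposure of NIH 3T3 cells seeded at 400 cells/well in 1536-well format; quantitative HTS.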
Luciferase inh – Firefly luciferase inhibition profiling of diverse chemical library using quantitative high-throughput screening; Luciferin 4-monooxygenase (Photinus pyralis), P08659; purified P. pyralis luciferase, luminescence, biochemical; Potency, µM (doses to about 115 µM), most hits filed as inhibitors; hit rate 2.5% among 76,000; AID 1347043, 2019; note: nearly all actives have a fitted effect of over 65% in size
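Inhibitors were tested against purified firefly luciferase in a biochemical, low-substrate format (both substrates at 10uM) and luminescence measured with a CCD imager.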
HEK293 tox – Cytotoxic Profiling in HEK 293 Cell Line of Diverse Libraries Using Quantitative High-Throughput Screening. AID 1345083, 2018. HEK 293 viability, ATP luminescence (CellTiter-Glo), 48-72 h. Potency, µM (doses to about 115 µM), usual class: inhibitors. hit rate 6.6% among 94,000; note: nearly all actives have a fitted effect of over 60% in size
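Luminescence from cellular ATP, measured with CellTiter-Glo, indicates HEK 293 viability. Cells plated at 250 cells/well are treated with compound for 48 or 72 hr at 37 degree Celsius before reagent addition.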
Hits are given with their value; – = inactive; ? = inconclusive; · = no result shown; ! = a repeat was not active. Hits are enriched below; roughly 11% of the tested compounds scored in any of these assays. Unless noted, calls come from the whole dose curve; as a rule, active = well fitted curve in the direction sought with a large enough effect; inconclusive = small, poorly fitted or top-dose-only effect, or another doubt; inactive = no such curve, though single readings can be large; an effect the other way counts as inactive or inconclusive.

SMILES	NPR1 antag	NIH3T3 tox	Luciferase inh	HEK293 tox
N#Cc1cccc(-c2cn3cc(C(=O)NCc4cccc(Cl)c4)nc3s2)c1	·	–	·	?
Cc1cc(=O)n(CC(=O)Nc2ccc(F)cc2)c(N2CCc3ccccc3C2)n1	–	39.8µM	–	39.8µM
O=C(O)Cn1ccc2cc(OCc3cccc(-c4ccc(F)c(Cl)c4)c3)cnc21	–	–	–	?
CN1c2cc(C(=O)Nc3cccc(Br)c3)ccc2C(=O)N2CCCCCC21 (centres undefined)	–	?	?	?
COCC(=O)N1CCC(C(=O)N2CCC3(CC2)CC(=O)Nc2ccccc2O3)CC1	·	–	·	–
CNc1nccc(N2CCC(CC(=O)NCc3ccccn3)CC2)n1	–	–	–	?
COc1cccc(CN2CCCC(Cc3ncc(C)n3Cc3ccccc3)C2)c1OC (centres undefined)	–	?	–	50.1µM
COCC(=O)NC1CCCc2c1[nH]c1ccc(F)cc21 (centres undefined)	–	–	–	?
COc1ccccc1N1CCN(C(=O)Cn2c(C)cc3nc4n(c(=O)c32)CCCCC4)CC1	–	28.2µM	–	?
COc1cccc(-c2cccc(C(=O)N3CCN(C(=O)C4CC4)CC3)c2)c1	·	–	·	?
Cc1ccc(CNC[C@H]2Cn3cc(-c4ccccc4)nc3CO2)cc1	–	?	–	?
O=C(NC1CCCN(c2cc(-c3ccccc3)[nH]n2)C1)c1ccc2[nH]ccc2c1 (centres undefined)	–	?	32µM	?
Cc1ccc(C(=O)N2Cc3ccccc3OC3(CCN(C(C)C)CC3)C2)cn1	·	–	·	–
O[C@@H]1C[C@@H](c2nc(-c3ccc(F)cc3)no2)N(Cc2ccc(F)cc2)C1	–	?	–	100µM
O=C1CC2(CCN(Cc3ccc(C(F)(F)F)cc3)CC2)Oc2ccccc2N1c1ccccc1	–	25µM	–	20µM
Cn1ncc2c(C(=O)Nc3cccc(Cl)c3)cc(-c3cccc(F)c3)nc21	·	?	·	35.5µM
COc1cccc(-c2ccc(C(=O)N3CCC(NC(=O)c4ccc(C)cc4)CC3)cc2)c1	·	–	·	?
CC1=C[C@@H](CNCc2ccccn2)[C@H](C(C)C)C[C@H]1Cc1nnc(-c2ccccc2F)o1	–	?	–	22µM
Cc1c(-c2ccccc2)[nH]c2c(CNC(=O)Cn3ccc(=O)[nH]c3=O)cc(Cl)cc12	–	?	?	?
Cc1cc(F)cc(CN2CCOc3cc([S+](=O)([O-])N(C)C)ccc3C2)c1	–	39.8µM	–	79.4µM
COc1cc(C(=O)NC2CCN(c3cc(-c4ccccc4)[nH]n3)C2)cc(OC)c1OC (centres undefined)	–	–	–	?
CCC(C)NC(=O)CNC(=O)c1ccc(-c2cccc(C(F)(F)F)c2)cc1 (centres undefined)	·	–	·	35µM
CNC(=O)CCn1ncc2cc(OCc3ccccc3-c3cc(F)ccc3OC)ccc21	–	?	40µM	79µM
Cc1ccc2c(C)c(C(=O)N(C)CCOc3ccccc3)oc2c1C	–	–	39.8µM	?
CCn1ncc(N2CCCC(CC(=O)NCc3ccccc3)C2)cc1=O (centres undefined)	–	–	–	?
SMILES	NPR1 antag	NIH3T3 tox	Luciferase inh	HEK293 tox
COc1ccc(-c2cc(C[C@H]3CNCC[C@H]3CC(=O)NCc3ccc(F)cc3)no2)cc1	–	?	–	?
O=C(Cc1ccccc1)N1CCC2(CC1)CN(c1ccccc1)C2=O	·	?	·	35.5µM
CC1=C[C@@H](CNCc2cccnc2)[C@H](C(C)C)C[C@H]1Cc1nnc(-c2ccc([N+](=O)[O-])cc2)o1	?	31.6µM	–	11.2µM
O=C(c1ccc(Cl)cc1)N1CC2(CCCN(Cc3ccc(Cl)cc3)C2)Cc2ccccc21 (centres undefined)	·	32µM	·	?
COc1ccc(CN2C(=O)CO[C@H](c3ccc(NS(=O)(=O)c4ccc(F)cc4)cc3)[C@H]2CO)cc1	–	35µM	–	–
NC(=O)c1noc2c1CN(c1cc(-c3ccccc3)nc3ccnn13)CC2	–	?	–	45µM
O=C(C1CCN(C(=O)C2CC2)C1)N1CCC(c2nc3ncccc3[nH]2)CC1 (centres undefined)	·	–	·	–

Screening results from PubChem.
